# Laboratory results reported in PubChem BioAssay (Tox21).
# Results filed as inconclusive are left out. A call without a number means that no potency is given here. Activity calls are given as the source filed them. The call rests on the fitted dose curve; in most records, active means well fitted activation curve with a large enough effect in the repeat runs; inconclusive means weak or mixed curves; inactive means no such curve, though single readings can be large or run the other way.
# Biological target: Aryl hydrocarbon receptor (Homo sapiens) (UniProt P35869)
# Sequence (P35869 whole entry, looked up): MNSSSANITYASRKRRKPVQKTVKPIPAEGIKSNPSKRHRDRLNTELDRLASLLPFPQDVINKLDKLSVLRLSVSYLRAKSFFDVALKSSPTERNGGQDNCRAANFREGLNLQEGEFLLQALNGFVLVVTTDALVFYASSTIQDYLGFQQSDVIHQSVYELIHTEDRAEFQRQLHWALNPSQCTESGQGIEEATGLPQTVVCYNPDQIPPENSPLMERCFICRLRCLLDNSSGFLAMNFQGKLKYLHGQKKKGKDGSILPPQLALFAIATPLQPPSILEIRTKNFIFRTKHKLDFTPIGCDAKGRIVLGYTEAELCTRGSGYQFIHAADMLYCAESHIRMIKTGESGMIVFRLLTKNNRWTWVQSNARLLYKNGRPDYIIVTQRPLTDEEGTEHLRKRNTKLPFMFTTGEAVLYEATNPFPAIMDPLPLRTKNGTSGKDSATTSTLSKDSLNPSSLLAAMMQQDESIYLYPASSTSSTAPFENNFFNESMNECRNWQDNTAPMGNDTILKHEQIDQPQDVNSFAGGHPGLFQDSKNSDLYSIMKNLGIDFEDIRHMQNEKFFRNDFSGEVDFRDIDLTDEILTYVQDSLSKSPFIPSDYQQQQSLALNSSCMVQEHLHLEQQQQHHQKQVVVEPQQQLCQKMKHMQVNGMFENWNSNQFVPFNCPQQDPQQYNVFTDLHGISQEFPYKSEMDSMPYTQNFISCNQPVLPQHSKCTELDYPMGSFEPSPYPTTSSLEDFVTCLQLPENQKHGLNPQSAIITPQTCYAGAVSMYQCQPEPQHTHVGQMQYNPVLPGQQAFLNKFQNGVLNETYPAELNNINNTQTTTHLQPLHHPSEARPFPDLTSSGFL
# Assay: qHTS assay to identify small molecule that activate the aryl hydrocarbon receptor (AhR) signaling pathway (AID 743085); further: nearly all actives have a fitted effect of over 15% in size;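 on activation: HG2L7.5c1 human HepG2 liver cells with stably integrated DRE-driven firefly reporter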
# Conditions: HepG2 AhR-luc (HG2L7.5c1), luciferase, 24 h; series mostly up to 70.3 µM
# Excerpt: U.S. Tox21 Program National Center for Advancing Translational Sciences [NCATS] NIH Chemical Genomics Center [NCGC] U.S. Environmental Protection Agency [EPA] National Institutes of Environmental Health Sciences [NIEHS] National Toxicology Program [NTP] U.S. Food and Drug Administration [FDA] Tox21 Assay overview: The Aryl hydrocarbon Receptor (AhR), a member of the family of basic helix-loop-helix transcription factors, is crucial to adaptive responses to environmental changes. AhR mediates cellular responses to environmental pollutants such as aromatic hydrocarbons through induction of phase I and II enzymes but also interacts with other nuclear receptor signaling pathways. A cell based HepG2-AhR-luc assay (HG2L7.5c1 cell line, developed by Dr. Michael S. Denison, University of California at Davis, was used to assess the activation of AhR. HepG2 (human hepatocellular carcinoma) cells were stably transfected with an Ah receptor-responsive firefly luciferase reporter gene plasmid containing 20 dioxin responsive elements and luciferase reporter gene. Increased luciferase activity can be used to identify the compounds that induce AhR activation.
# Tox21 Assay Protocol Summary: 4000 cells in 5 uL/well were dispensed into white wall/solid bottom 1536-well plates using a Multidrop Combi (Thermo Fisher Scientific Inc., Waltham, MA) dispenser. After the assay plates were incubated at 37C for 5 h, 23 nL of compound or DMSO vehicle was transferred to the assay plates by a pintool station (Kalypsys, San Diego, CA). The plates were incubated at 37C for 24 hr. After 1 ul/well of CellTiter-Fluor reagent (Promega, Madison, WI) was added into the assay plates using a Flying Reagent Dispenser (FRD) (Aurora Discovery, CA), the assay plates were incubated at 37C for 30 min. The fluorescence intensity in the plates was measured using a ViewLux plate reader (PerkinElmer, Shelton, CT), followed by the addition of 4 uL of ONE-Glo Luciferase Assay reagent (Promega) using an FRD (Aurora Discovery). After the assay plates were incubated at room temperature for 30 min, luminescence intensity was measured using a ViewLux plate reader (Perkin Elmer).
# Potency means the concentration at half of the fitted maximal effect.
row,Structure (SMILES),Potency
1,COc1cc(N)c(Cl)cc1C(=O)NC1CCN(Cc2ccccc2)CC1,inactive
2,O=c1[nH]c(=O)n([C@H]2C[C@H](O)[C@@H](CO)O2)cc1C(F)(F)F,inactive
3,OCc1ccccc1O,inactive
4,O=C(O)[C@@H](O)[C@H](O)[C@H](O)[C@@H](O)C(=O)O,inactive
5,O=[N+]([O-])c1nccn1CO[C@@H](CO)[C@H](O)CO,inactive
6,CN(CC1(C)CCCO1)S(=O)(=O)c1ccc(Cl)c(S(N)(=O)=O)c1 (stereo not given),inactive
7,CC1=C(CC(=O)O)c2cc(F)ccc2/C1=C\c1ccc(S(C)(=O)=O)cc1,inactive
8,CC(C)CC(=O)OCc1ccccc1,inactive
9,O=C(O)[C@@H]1CSCN1,inactive
10,C=CCCCCCCCCO,inactive
11,O=C(C(Cl)Cl)N1CCOC12CCCCC2,inactive
12,CN(C)C(=O)NC1(c2ccccc2)CCN(CCC[C@]2(c3ccc(Cl)c(Cl)c3)CCCN(C(=O)c3ccccc3)C2)CC1,inactive
13,Nc1cccc(S(=O)(=O)O)c1,inactive
14,O=Cc1ccc(F)c(Br)c1,inactive
15,CCN1CC(CCN2CCOCC2)C(c2ccccc2)(c2ccccc2)C1=O (stereo not given),inactive
16,CN1CCN(c2c(F)cc3c(=O)c(C(=O)O)cn(CCF)c3c2F)CC1,inactive
17,COc1ccc(Nc2ccc(OC)cc2)cc1,inactive
18,C[C@]12CCC(=O)C=C1CC[C@@H]1[C@@H]2CC[C@@]2(C)[C@H]1CC[C@]2(O)C(=O)CO,inactive
19,CS(=O)(=O)c1ccc([C@@H](O)[C@@H](CF)NC(=O)C(Cl)Cl)cc1,inactive
20,O=C(O)C(=O)Cc1c[nH]c2ccccc12,6.11 µM (active)

row,Structure (SMILES),Potency
1,CC[C@H]1CC[C@H](NCc2cc3c(cc2OC)[C@H]2C[C@H]2C(=O)N3C)[C@H](c2ccccc2)N1,inactive
2,CCCCCCCCc1ccc(S(=O)(=O)O)cc1,inactive
3,CCC1(C)NC(=O)NC1=O (stereo not given),inactive
4,CCCCOc1cc(C(=O)NCCN(CC)CC)c2ccccc2n1,inactive
5,Cc1c[nH]c(=S)[nH]c1=O,inactive
6,COc1cc2c(cc1N)oc1ccccc12,31.3 µM (active)
7,CC(C)(C)C1CCCCC1=O (stereo not given),inactive
8,O=C1CCC(C2CCCCC2)CC1,inactive
9,COC(=O)N[C@H](C(=O)N[C@@H](Cc1ccccc1)[C@@H](O)CN(Cc1ccc(-c2ccccn2)cc1)NC(=O)[C@@H](NC(=O)OC)C(C)(C)C)C(C)(C)C,inactive
10,CC(C)(C)c1ccc(OC(=O)c2ccccc2O)cc1,inactive
11,NS(=O)(=O)c1cc(-c2nn[nH]n2)c(NCc2cccs2)cc1Cl,inactive
12,CC(C)C(=O)OCC(C)(C)C(O)C(C)C (stereo not given),inactive
13,CC(C)NCC(O)COc1ccc(CCOCC2CC2)cc1 (stereo not given),inactive
14,O=C(CC(=O)C(F)(F)F)c1ccccc1,inactive
15,COc1ccc2nc(NC(=O)Nc3ccccc3)sc2c1,10.6 µM (active)
16,CO[Si](C)(C)OC,inactive
17,CCc1cc(Cl)c(OC)c(C(=O)NC[C@@H]2CCCN2CC)c1O,inactive
18,COc1ccccc1N1CCN(CCCNc2cc(=O)n(C)c(=O)n2C)CC1,inactive
19,C[C@@H]1CN(c2c(F)c(N)c3c(=O)c(C(=O)O)cn(C4CC4)c3c2F)C[C@H](C)N1,inactive
20,CN1CCC[C@@H]1Cc1c[nH]c2ccc(CCS(=O)(=O)c3ccccc3)cc12,inactive
